Screening data (PubChem)
CHRM1 agonist: activates human CHRM1 receptor. P11229. AID 588814. 0.33% of 360,000 active. CHO-K1 hM1, Fluo-8 calcium fluorescence, agonist mode; 0% DMSO, 100% acetylcholine EC100. activation, % at 3 µM;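 active = activation above the run's mean compound activation plus 3 SD, cut at about 16% in these data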;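 also: peak over basal fluorescence ratio within a 140 s kinetic read after compound addition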
Target sequence (P11229 whole entry, looked up): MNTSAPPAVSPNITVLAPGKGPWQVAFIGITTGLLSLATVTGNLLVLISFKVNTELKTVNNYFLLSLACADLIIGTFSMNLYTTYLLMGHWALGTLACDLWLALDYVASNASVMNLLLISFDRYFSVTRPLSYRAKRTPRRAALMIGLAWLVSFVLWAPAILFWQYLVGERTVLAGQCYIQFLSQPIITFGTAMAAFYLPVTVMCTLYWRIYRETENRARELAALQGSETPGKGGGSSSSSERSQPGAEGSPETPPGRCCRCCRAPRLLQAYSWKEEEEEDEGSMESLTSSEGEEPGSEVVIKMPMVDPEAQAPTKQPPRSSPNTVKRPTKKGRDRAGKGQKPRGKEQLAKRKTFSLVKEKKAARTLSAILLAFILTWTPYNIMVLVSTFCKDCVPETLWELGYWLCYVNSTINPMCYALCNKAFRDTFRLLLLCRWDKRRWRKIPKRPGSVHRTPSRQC
CHO-K1 Ca antag: M1 antagonist counterscreen hit in parental CHO-K1 cells. ATP-induced calcium, Fluo-8 fluorescence. inhibition, % at 3 µM. 0.6% of 360,000 active. AID 602250;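 active = inhibition above a per-plate cutoff, the plate's mean sample inhibition plus 3 SD, cut at about 24% in these data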;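 also: 0% = DMSO plus EC80 ATP and 100% = DMSO alone without ATP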
CHO-K1 Ca PAM: nonselective activator or artifact in parental CHO-K1 calcium assay | AID 602247 | activation, % at 3 µM | 0.02% of 360,000 active | ATP EC20, Fluo-8 calcium fluorescence; 0% at ATP EC20, 100% at ATP max;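 active = activation above the run cutoff, the mean activation of all test compounds plus 3 SD, cut at about 40% in these data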;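 also: peak over basal fluorescence ratio in a 140 s read after ATP addition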
CHO-K1 Ca ag: M1 agonist counterscreen hit in parental CHO-K1 cells | 0.48% of 360,000 active | Fluo-8 calcium fluorescence; scaled to maximal ATP response, vehicle zero | activation, % at 3 µM | AID 602248; in the data active = activation above about 15%;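 also: untransfected CHO-K1 host cells lacking M1 receptor as counterscreen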
M1 PAM: potentiates human M1 receptor response to acetylcholine | P11229 | CHO-K1 hM1, Fluo-8 calcium fluorescence, ACh EC20; 0% = ACh EC20, 100% = maximal ACh | activation, % at 3 µM | 0.088% of 360,000 active | AID 588819; in the data active = activation above about 19%, passing the limit was not always enough
CHRM1 antagonist: blocks human M1 muscarinic receptor; inhibition, % at 3 µM; P11229; 1.3% of 360,000 active; AID 588852; CHO-K1 hM1, Fluo-8 calcium fluorescence, ACh EC80 antagonist;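 active = percent inhibition above its own plate's cutoff, namely the mean of that plate's compound wells plus 3 SD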;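 also: peak over basal fluorescence ratio during 140 s after agonist addition; 0% = ACh EC80 plus DMSO and 100% = DMSO alone without agonist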
* = called active by the depositor. A selection: hits, their analogues and other compounds. The true share with any hit is near 2.3%.

SMILES | CHRM1 agonist | CHO-K1 Ca antag | CHO-K1 Ca PAM | CHO-K1 Ca ag | M1 PAM | CHRM1 antagonist
CC(C)N(CCC(C(N)=O)(c1ccccc1)c1ccccn1)C(C)C (stereo not drawn) | -7 | 16 | 1 | 0 | -22 | 21
C[N+]12CCC(CC1)C(C(O)(c1cccc(Cl)c1)c1cccc(Cl)c1)C2 (stereo not drawn) | -5 | -11 | 3 | 1 | -25 | 97*
CCN(CC)c1ccc(CN2CC=C(c3ccc(F)cc3)CC2)cc1 | -5 | 0 | 0 | 1 | -22 | 37*
C[N+]1(C)C2CCC1CC(OC(=O)c1c[nH]c3ccccc13)C2 (stereo not drawn) | -8 | -12 | 26 | 0 | -7 | -26
COc1ccc(CN2Cc3cc(-c4cccc(F)c4)ccc3-n3nncc3C2)cc1 | -9 | -1 | 21 | 1 | -7 | 0
c1ccc(CNC2CN3CCC2CC3)cc1 (stereo not drawn) | -9 | -4 | 5 | 0 | -28 | 59*
CCOC(=O)C1(CCc2ccccc2)CCN(C2CCSCC2)CC1 | -5 | 1 | -1 | 0 | -22 | 52*
CC(=O)OC1(c2ccccc2)CCN(C2CCCCC2)CC1C (stereo not drawn) | -7 | -1 | 4 | 4 | -23 | 31*
Cc1[nH]c2ccccc2c1CCCNC1CCCCC1 | -5 | 20 | -14 | 0 | -2 | -1
C[N+](C)(C)Cc1ccccc1 | 76* | 2 | -3 | 1 | -29 | 56
C[N+]1=C(/C=C/Nc2ccccc2)C(C)(C)c2ccccc21 | -12 | 17 | 2 | 0 | -6 | 9
O=C(Cc1ccccc1)OCCN1CCCCC1 | -6 | -2 | 0 | 0 | -20 | 34*
CCCCCSc1cc(OC)c(CCN(C)C)cc1OC | 2 | -3 | 2 | 1 | -25 | 49*
N#CC(C#N)=NNc1ccc(-n2ccc(C(F)(F)F)n2)cc1 | 9 | 22 | -3 | 15 | -7 | 31
COc1ccc(C(=O)C2CCCN(Cc3ccon3)C2)c(OC)c1 (stereo not drawn) | -8 | 6 | -5 | 0 | 1 | -2
COC(=O)C1=C(c2ccc(OC(F)(F)F)cc2)C[C@@H]2CC[C@H]1N2C(=O)NCCc1ccccc1 | -10 | -13 | 11 | -1 | -25 | 17
CC(=O)Nc1cc([As](=O)(O)O)ccc1O | 20* | -11 | 6 | 0 | -6 | -18
O=C(COC(=O)Cc1ccccc1)NCCNC(=O)COC(=O)Cc1ccccc1 | -2 | -3 | -4 | 0 | 4 | -8
Clc1ccc(C(OCCN2CCCCC2)c2ccccc2)cc1 (stereo not drawn) | -6 | 0 | -8 | 1 | -27 | 96*
CCOC(=O)C(c1c(O)c2ccccc2oc1=O)c1c(O)c2ccccc2oc1=O | 1 | -5 | 26 | 1 | 1 | -22
C[N+]1(C)C2CCC1CC(OC(=O)c1ccco1)C2 (stereo not drawn) | -7 | -17 | 26 | 1 | -4 | 3
COc1cccc(C(=O)C2CCCN(Cc3ccc4nonc4c3)C2)c1 (stereo not drawn) | -13 | 0 | 13 | 1 | -30 | 10
CCN1CCc2ccccc2C1 | -4 | -4 | 11 | 1 | 3 | -4
CCn1ccnc1CN1CCCC(C(=O)c2ccc(SC)cc2)C1 (stereo not drawn) | -9 | 15 | -9 | 2 | -26 | 77*
C[N+](C)(C)CCc1ccc(O)cc1 | 35* | -2 | 15 | 1 | 0 | -7
SMILES | CHRM1 agonist | CHO-K1 Ca antag | CHO-K1 Ca PAM | CHO-K1 Ca ag | M1 PAM | CHRM1 antagonist
COC(=O)C1=C(c2ccc(OCc3ccccc3)c(F)c2)C[C@@H]2CC[C@H]1N2C | -8 | -11 | 11 | 2 | -24 | 29*
CN1CCN(c2ccc([N+](=O)[O-])cc2Cl)CC1 | -4 | -4 | -7 | 1 | 1 | 2
Cn1nnc(CC[N+](C)(C)C)n1 | 73* | 11 | -1 | 15* | -22 | 77*
COc1ccc(C(CNC(=O)CCc2ccsc2)N(C)C)cc1 (stereo not drawn) | -12 | -1 | 8 | 0 | 5 | -2
O=C(O)C(Br)CBr (stereo not drawn) | -1 | 5 | -13 | 0 | 6 | -14
NCCc1ccc(OCc2ccccc2)c(OCc2ccccc2)c1 | 13 | 5 | 7 | 16* | 11 | -4
CCOC(=O)/C(CCCN(CC)CC)=N\O | -5 | 8 | -6 | 1 | -19 | 78*
O=[N+]([O-])c1ccc(-[n+]2c(-c3ccccc3)cc(-c3ccccc3)cc2-c2ccccc2)cc1 | -11 | -5 | 12 | 0 | -20 | 36*
CCOc1ccc(-c2c(C)n(-c3ccc(OCC)cc3)c3[n+]2CCCCC3)cc1 | 0 | 40* | -15 | 12 | -10 | 30
[N-]=[N+]=NCCN1CCC(O)CCC1=O (stereo not drawn) | 0 | 8 | 6 | 0 | 4 | -4
CC(=O)c1cccc(NC(=O)N2C[C@H]3C[C@@H](C2)c2cccc(=O)n2C3)c1 | -3 | 29* | -18 | 0 | 5 | -12
COc1ccc(CNCCc2ccc(Cl)cc2)c(OC)c1OC | -8 | -1 | 12 | 2 | 3 | -5
COc1cccc(-n2c(/C=C/c3ccc(O)c(O)c3)nc3ccccc3c2=O)c1 | -3 | 25* | -18 | 2 | -11 | 17
Cc1cc(C)n(-c2ccc(NN=C(C#N)C#N)cc2)n1 | 9 | 14 | -1 | 21* | -9 | 16
C=CC[N+]1(C)CC[C@]23c4c5ccc(O)c4O[C@H]2C(=O)CC[C@@]3(O)[C@H]1C5 (stereo partly drawn) | -4 | 4 | -4 | 0 | -5 | -23
COC(=O)C1=C(c2ccc(F)cc2F)C[C@@H]2CC[C@H]1N2C | -9 | -25 | -3 | 1 | -33 | 84*
O=[N+]([O-])c1nccn1CC(O)CN1CC1 (stereo not drawn) | 15 | 5 | -4 | 0 | 10 | 6
Cc1nn(-c2ccccc2)c(Cl)c1C1C(C#N)=C(N)Oc2c1c(=O)oc1ccccc21 (stereo not drawn) | -3 | 25* | -6 | 0 | -6 | 4
O=C1Nc2ccccc2C(c2ccccc2)=NC1O (stereo not drawn) | -2 | -17 | 4 | 0 | 18 | -14
C#CC1(O)CCC2C3CCC4=CC(=O)CCC4=C3C=CC21C (stereo not drawn) | 5 | 3 | -12 | 16* | -15 | 13
CN1C2CCC1C(COC(=O)c1ccccc1)C(O)C2 (stereo not drawn) | -4 | -8 | -2 | 1 | 2 | 4
Fc1ccc(C(OCCN2CCN(CCCc3ccccc3)CC2)c2ccc(F)cc2)cc1 | -7 | 4 | 11 | 1 | -20 | 26
COc1ccc(C(=O)C2CCCN(C3CSCCSC3)C2)c(C)c1 (stereo not drawn) | -7 | -4 | 19 | 12 | -23 | 54*
